Results: the supplement of paper PMC3545927
The list shows a part of the results. The hit rate among all sequences tested is not known here.

Biological target: furin, P09958
Experiment: furin cleavage Z-score vs untreated control; higher = more cleavage, active = 3.5 or more, inactive = 1 or less, 8 variable residues between constant flanks
Outline: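 The cleavage Z-score is the log read count relative to furin-free reactions, lowess-adjusted and scaled by median absolute deviation. Counts came from sequencing DNA released from bead-bound 8-mer peptide–cDNA fusions after digestion with purified furin for 7.5, 15 or 30 min.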
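Note: purified furin at 1:10 enzyme:substrate in 50 mM HEPES pH 7.5.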

Sequence of furin, P09958 (P09958 whole entry): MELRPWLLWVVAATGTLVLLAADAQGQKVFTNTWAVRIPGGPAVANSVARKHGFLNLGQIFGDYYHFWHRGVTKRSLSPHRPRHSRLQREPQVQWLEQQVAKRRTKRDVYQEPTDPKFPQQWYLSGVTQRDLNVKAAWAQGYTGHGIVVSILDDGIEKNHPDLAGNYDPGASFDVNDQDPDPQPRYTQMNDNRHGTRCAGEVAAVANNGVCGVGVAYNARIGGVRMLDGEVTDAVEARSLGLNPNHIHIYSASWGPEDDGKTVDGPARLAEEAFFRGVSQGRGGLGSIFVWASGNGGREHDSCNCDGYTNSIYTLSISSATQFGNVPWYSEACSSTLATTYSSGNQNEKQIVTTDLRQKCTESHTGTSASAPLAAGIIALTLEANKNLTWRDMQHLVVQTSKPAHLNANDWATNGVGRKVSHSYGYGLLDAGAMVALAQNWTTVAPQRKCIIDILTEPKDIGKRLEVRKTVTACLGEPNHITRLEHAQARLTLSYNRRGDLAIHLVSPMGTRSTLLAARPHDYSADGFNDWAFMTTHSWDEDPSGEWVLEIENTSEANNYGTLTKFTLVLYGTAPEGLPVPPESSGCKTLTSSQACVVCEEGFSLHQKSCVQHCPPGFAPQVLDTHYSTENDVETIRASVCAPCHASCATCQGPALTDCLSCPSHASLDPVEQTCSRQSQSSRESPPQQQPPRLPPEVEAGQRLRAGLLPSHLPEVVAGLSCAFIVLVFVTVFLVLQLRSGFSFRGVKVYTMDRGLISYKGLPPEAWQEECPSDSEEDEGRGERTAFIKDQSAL

CARARRHSDGAGNASASA [FS-2480]
furin cleavage Z-score (7.5 min): 6.39 (active)
furin cleavage Z-score (15 min): 6.07 (active)
furin cleavage Z-score (30 min): 5.39 (active)

CAKVVILDSFAGNASASA [HC1285]
furin cleavage Z-score (7.5 min): -0.496 (inactive)
furin cleavage Z-score (15 min): -1.22 (inactive)
furin cleavage Z-score (30 min): -0.351 (inactive)

CAIALRLRRSAGNASASA [FS-32]
furin cleavage Z-score (7.5 min): 1.01
furin cleavage Z-score (15 min): 0.68 (inactive)
furin cleavage Z-score (30 min): 0.673 (inactive)

CAKVLRSRRSAGNASASA [FS-1353]
furin cleavage Z-score (7.5 min): 3.74 (active)
furin cleavage Z-score (15 min): 4.72 (active)
furin cleavage Z-score (30 min): 3.35

CASPRDARRSAGNASASA [FS-1614]
furin cleavage Z-score (7.5 min): -1.33 (inactive)
furin cleavage Z-score (15 min): -1.24 (inactive)
furin cleavage Z-score (30 min): -1.6 (inactive)

CAASRVSRRSAGNASASA [FS-979]
furin cleavage Z-score (7.5 min): 5.49 (active)
furin cleavage Z-score (15 min): 7.22 (active)
furin cleavage Z-score (30 min): 5.62 (active)

CAHPRRSRRSAGNASASA [FS-932]
furin cleavage Z-score (7.5 min): 8.18 (active)
furin cleavage Z-score (15 min): 9.38 (active)
furin cleavage Z-score (30 min): 7.97 (active)

CAHSRRSRRSAGNASASA [DV5]
furin cleavage Z-score (7.5 min): 12.2 (active)
furin cleavage Z-score (15 min): 12.3 (active)
furin cleavage Z-score (30 min): 9.14 (active)

CAASRGNHVSAGNASASA [HC1122]
furin cleavage Z-score (7.5 min): 1.32
furin cleavage Z-score (15 min): 0.577 (inactive)
furin cleavage Z-score (30 min): 1.1

CAYPYRLWHYAGNASASA [HC466]
furin cleavage Z-score (7.5 min): -1.33 (inactive)
furin cleavage Z-score (15 min): -2.06 (inactive)
furin cleavage Z-score (30 min): 0.263 (inactive)

CASTPCSTHLAGNASASA [HC2538]
furin cleavage Z-score (7.5 min): -0.715 (inactive)
furin cleavage Z-score (15 min): 0.257 (inactive)
furin cleavage Z-score (30 min): -0.443 (inactive)

CAYCWHYPPKAGNASASA [HC403]
furin cleavage Z-score (7.5 min): 1.04
furin cleavage Z-score (15 min): 0.468 (inactive)
furin cleavage Z-score (30 min): 2.44
